ELG1 genotoxic = genotoxicity induction in ELG1-luciferase HEK293T cells; HEK293T ELG1-luciferase reporter, luminescence, 16 h; Potency, µM (top dose mostly 46 µM), inactives show at the top dose activity change, positive = activation, usual class: activators; 330,000 tested, 1.3% active; also: % of control where 0% means no effect; nearly all actives have a fitted effect of over 60% in size
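Genotoxic stress is detected as increased luminescence from luciferase-tagged ELG1 in HEK293T cells, measured with ONE-Glo after a 16 hr treatment at 37 °C.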
SMN2 splice up = enhancers of SMN2 splice variant expression; Potency, µM (titrated, usually from 46.1 µM), for inactives: at the top dose activity change, positive = activation, most hits filed as activators; 210,000 tested, 2.8% active; AID 1458; HEK293 SMN2-luciferase splicing reporter, luminescence, 30-36 h; also: % of control where 0% means no effect; nearly all actives have a fitted effect of over 55% in size
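HEK293 cells carry an SMN2 […]–luciferase reporter in which exon 7 inclusion puts luciferase in frame. Cells were plated 10-12 h before compound addition, then incubated 30-36 h at 37C. ONE-Glo luminescence was read; sodium butyrate at 4.5 mM final served as control.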
FLuc modulator = counter-screen for miR-21 project: firefly luciferase inhibitors or activators; 360,000 tested, 6.9% active; Potency, µM (titrated, usually from 57.5 µM), inactives show at the highest dose activity change, negative = inhibition, usual class: inhibitors; P08659; purified FLuc, Km substrates, luminescence inhibition;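 also: plate controls were vehicle for no effect and reference inhibitor for full effect; nearly all actives have a fitted effect of over 55% in size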
Target sequence (P08659 whole entry, looked up): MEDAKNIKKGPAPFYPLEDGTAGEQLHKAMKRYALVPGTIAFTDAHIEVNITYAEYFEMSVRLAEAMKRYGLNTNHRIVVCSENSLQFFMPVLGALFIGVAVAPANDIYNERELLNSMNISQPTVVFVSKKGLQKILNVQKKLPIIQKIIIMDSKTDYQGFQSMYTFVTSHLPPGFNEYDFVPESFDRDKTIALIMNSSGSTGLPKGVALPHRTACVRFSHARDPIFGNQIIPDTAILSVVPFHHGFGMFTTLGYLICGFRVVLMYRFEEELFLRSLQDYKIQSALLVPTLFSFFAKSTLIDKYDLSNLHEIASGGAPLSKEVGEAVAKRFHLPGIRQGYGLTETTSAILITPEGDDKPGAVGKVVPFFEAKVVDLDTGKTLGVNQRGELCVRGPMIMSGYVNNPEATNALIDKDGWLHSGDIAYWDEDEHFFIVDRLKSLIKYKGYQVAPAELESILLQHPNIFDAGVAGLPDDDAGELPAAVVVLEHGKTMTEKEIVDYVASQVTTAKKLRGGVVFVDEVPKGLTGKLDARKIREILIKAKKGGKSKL
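Biochemical qHTS of compounds, final roughly 60 µM downward over six points, against 10 nM purified firefly luciferase using Km concentrations of substrates (10 uM D-luciferin, 10 uM ATP) in Tris acetate pH 7.5 buffer; luminescence output.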
KinaseGlo FLuc = counter-screen: inhibitors of Kinase-Glo firefly luciferase; Q27757; Potency, µM (series often up to 38.3 µM), inactives show at the highest dose activity change, negative = inhibition, usual class: inhibitors; AID 1379; Kinase-Glo luciferase, ATP luminescence, 8 min; 200,000 tested, 0.28% active; also: % is scaled to controls: 0 for no effect and ±100 for the full control effect; nearly all actives have a fitted effect of over 60% in size
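Compounds were added to a substrate mix at pH 7.2 (50 mM imidazole, 10 uM ATP, within the enzyme's linear range), followed by Kinase-Glo detection reagent; luminescence was measured after 8 minutes at ambient temperature.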
Rab9 prom act = Rab9 promoter activation; Potency, µM (top dose mostly 9.22 µM), for inactives: top-dose activation, negative = inhibition, most hits filed as activators; 320,000 tested, 2.8% active; Huh7 Rab9 promoter-luciferase reporter, luminescence, 24 h; also: % of control where 0% means no effect; nearly all actives have a fitted effect of over 60% in size
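Steps: seed 1500 Huh7 Rab9-luc cells per well, rest 2 h at 37 °C; add compound in DMSO; incubate 24 h; add luciferase reagent, 10 min ambient; read luminescence.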
NPC1 promoter act = activates the NPC1 promoter | AID 485313 | 320,000 tested, 2.4% active | Potency, µM (top dose mostly 9.22 µM), for inactives: top-dose activation, hits mostly activators | Huh7 NPC1 promoter luciferase reporter, 24 h; also: % of control where 0% means no effect; nearly all actives have a fitted effect of over 60% in size
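Stable NPC1-promoter luciferase Huh7 line; cpd (DMSO) 24 h, 37 °C, 5% CO2; Amplite luciferase reagent 10 min RT; luminescence readout. qHTS format.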
* hit, by the source's call; ? = inconclusive; nt = no result shown; [ ] = dose if it differs, or a comment. In the library only some 7.5% were active in any assay of this set; here they are far more common. Calls follow the shape of the dose curve; as a rule, active = well fitted curve in the direction sought with a large enough effect; inconclusive = small, poorly fitted or top-dose-only effect, or another doubt; inactive = no such curve, though single readings can be large; an effect the other way counts as inactive or inconclusive. Potency is read from the fitted curve at half-maximal effect.

SMILES	ELG1 genotoxic	SMN2 splice up	FLuc modulator	KinaseGlo FLuc	Rab9 prom act	NPC1 promoter act
COC(=O)C(Cc1ccc(O)cc1)N1Cc2ccccc2C1=O (configuration not stated)	?	nt	15.1µM*	nt	1.78µM*	3.98µM*
COc1ccc(NS(=O)(=O)c2ccc(N3CCCCS3(=O)=O)cc2)cc1Cl	nt	nt	-1.8%	nt	nt	nt
C=CCn1c(=NC(=O)c2cccs2)sc2cccc(OC)c21	-8.0%	nt	15.1µM*	nt	13.9%	-1.2%
C=CCn1c(SCc2ccc(C(=O)Nc3ccccc3)cc2)nnc1-c1ccccc1	-6.8%	-13.6%	13.5µM*	-3.0%	9.8%	13.1%
O=C(N/C=C/c1ccco1)Nc1cccc(Cl)c1	-0.8%	nt	26.9µM*	nt	19.2%	16.3%
COc1ccc(C(=O)Nc2ccc(NC(=O)c3cccc(OC)c3)cn2)cc1	13.3%	nt	0.5%	nt	18.8%	4.6%
O=C(Nc1ccccc1C(=O)N/N=C/c1ccc(F)cc1)c1ccccc1Br	-0.8%	-4.6%	6.01µM*	-19.1%	7.3%	6.8%
CCCCn1c(=O)[nH]c(=O)c2c(C(=O)OCC)cc(-c3ccc(OC(F)F)cc3)nc21	?	12.5%	-1.1%	-1.7%	-10.9%	2.2%
CSc1ccc(/C=N/N2CCN(c3ccccc3)CC2)cc1	6.5%	?	4.8%	-11.5%	?	?
O=C(Nc1ccc(NC(=O)c2ccco2)c(Cl)c1)c1ccc2c(c1)OCCO2	11.1%	nt	0.477µM*	nt	3.98µM*	?
CCCCCCSc1ccc(-c2nc3ccc(C)cn3c2NCc2ccccc2)cc1OC	-2.8%	nt	-1.9%	nt	0.6%	-2.0%
O=C(Nc1ccccc1)c1cc(-c2ccccc2Cl)no1	?	?	0.757µM*	-17.7%	22.7%	?
COc1cccc(CNS(=O)(=O)c2ccc(-c3cc(C(F)(F)F)on3)s2)c1	nt	nt	7.8%	nt	nt	nt
O=C(/C=C/c1ccc2ccccc2n1)N1CCN(c2ccccc2)CC1	-6.2%	-12.5%	-16.8%	0.2%	0.8%	1.7%
CCc1cccc(NC(=O)CCN2C(=O)c3ccccc3Sc3ncccc32)c1	nt	nt	-4.2%	nt	nt	nt
COc1ccc2nc(NS(=O)(=O)c3ccc(NC(C)=O)cc3)sc2c1	2.3%	1.6%	1.9%	2.5%	20.8%	0.0%
COc1cc(SC)ccc1C(=O)Nc1ccc(Br)cn1	?	nt	0.0757µM*	nt	0.282µM*	0.316µM*
CC1CCCCN1CCCNC(=O)c1ccc(Cc2nc3ccccc3[nH]2)cc1 (configuration not stated)	nt	nt	nt	-2.1%	nt	nt
COc1cccc(NC(=O)c2ccc3[nH]c(C)cc(=O)c3c2)c1	nt	nt	5.9%	nt	nt	nt
CC(C)(C)c1ccc(-c2nc3[nH]c(=O)cc(NC(=O)c4ccco4)n3n2)cc1	?	nt	0.426µM*	nt	1.12µM*	3.98µM*
O=C(Nc1cc2c(cc1Br)OCCO2)c1cccs1	11.6µM*	22.4µM*	10.7µM*	14.2%	2.51µM*	2.82µM*
Cc1occc1C(=O)N/N=C/c1ccc(Br)s1	?	nt	15.1µM*	-27.6%	2.82µM*	?
CC(=O)[C@@H]1CC[C@@H]2[C@@H]3C[C@H](C)C4=CC(=O)CC[C@@]4(C)[C@H]3[C@H](O)C[C@]21C	nt	-6.4%[20.6 µM]	nt	1.9%[17.1 µM]	nt	nt
NCCC[C@@H](CC(=O)N[C@@H]1CCNC[C@H]1C(=O)N[C@H](CC(=O)N[C@@H](CCC(=O)O)CC(=O)O)Cc1c[nH]c2ccccc12)NC(=O)C[C@H](CO)NC(=O)[C@@H]1CNCC[C@H]1N	nt	-5.9%	nt	1.5%	nt	nt
N/C(=N\OC(=O)c1cccc2ccccc12)c1cccc([N+](=O)[O-])c1	1.0%	13.4%	?	0.0%	14.6%	12.1%
CC(=O)NCc1ccc2[nH]c(C)cc2c1	7.0%	1.8%	-2.4%	1.7%	-2.7%	-0.6%
CCOc1ccc(/C=C2/SC(=S)N(CCC(=O)Nc3ccc(C(=O)O)cc3)C2=O)cc1	?	nt	1.2µM*	nt	0.1%	1.3%
CCCCC(=O)Nc1cccc(C(=O)Nc2ccccc2C(=O)O)c1	-4.2%	nt	16.9µM*	-3.6%	4.2%	-1.5%
Cc1cccc(OCCSc2nc3ccccc3n2CC(=O)N2CCOCC2)c1	nt	nt	-1.4%	nt	nt	nt
